From PubChem
The list is not random: actives were taken first. Their share in the collection is about 7.5%.
NPC1 prom act: qHTS Assay for NPC1 Promoter Activators. Huh7 NPC1 promoter luciferase reporter, 24 h. Potency, µM (doses to about 9.22 µM), most hits filed as activators. actives 2.4% (n = 320,000); also: nearly all actives have a fitted effect of over 60% in size
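Huh7 reporter cells (NPC1 promoter driving luciferase) are dosed with compound for 24 h at 37 °C, 5% CO2; luciferase detection reagent is then added and luminescence measured after 10 min at ambient temperature.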
Rab9 promoter act: qHTS Assay for Rab9 Promoter Activators | Potency, µM (top dose mostly 9.22 µM), usual class: activators | AID 485297, 2010 | actives 2.8% (n = 320,000) | Huh7 Rab9 promoter-luciferase reporter, luminescence, 24 h; also: nearly all actives have a fitted effect of over 60% in size
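Using Huh7 cells stably transfected with Rab9 promoter–luciferase, compounds were incubated 24 h at 37 °C, 5% CO2; luciferase luminescence was read 10 min after reagent addition.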
SMN2 splice enh: qHTS Assay for Enhancers of SMN2 Splice Variant Expression; HEK293 SMN2-luciferase splicing reporter, luminescence, 30-36 h; Potency, µM (doses to about 46.1 µM), usual class: activators; actives 2.8% (n = 210,000); also: nearly all actives have a fitted effect of over 55% in size
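HEK293 cells carry an SMN2 […]–luciferase reporter in which exon 7 inclusion puts luciferase in frame. Cells were plated 10-12 h before compound addition, then incubated 30-36 h at 37C. ONE-Glo luminescence was read; sodium butyrate at 4.5 mM final served as control.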
KinaseGlo FLuc: Counterscreen for Luciferase (Kinase-Glo TM) Inhibition; actives 0.28% (n = 200,000); Potency, µM (highest dose often 38.3 µM), usual class: inhibitors; Luciferin 4-monooxygenase (Photuris pensylvanica), Q27757; Kinase-Glo luciferase, ATP luminescence, 8 min; also: nearly all actives have a fitted effect of over 60% in size
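Kinase-Glo luciferase light output from ATP and luciferin was measured with 10 uM ATP, within the enzyme's linear range. Buffer: 50 mM imidazole pH 7.2, 50 mM KCl, 7 mM MgCl2, 0.01% Tween 20, 0.05% BSA; luminescence read after 8 min at ambient temperature.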
FLuc modulator: qHTS profiling assay for firefly luciferase inhibitor/activator using purifed enzyme and Km concentrations of substrates (counterscreen for miR-21 project) | Luciferin 4-monooxygenase (Photinus pyralis), P08659 | purified FLuc, Km substrates, luminescence inhibition | Potency, µM (series often up to 57.5 µM), usual class: inhibitors | actives 6.9% (n = 360,000); also: nearly all actives have a fitted effect of over 55% in size
Target sequence (P08659 whole entry, looked up): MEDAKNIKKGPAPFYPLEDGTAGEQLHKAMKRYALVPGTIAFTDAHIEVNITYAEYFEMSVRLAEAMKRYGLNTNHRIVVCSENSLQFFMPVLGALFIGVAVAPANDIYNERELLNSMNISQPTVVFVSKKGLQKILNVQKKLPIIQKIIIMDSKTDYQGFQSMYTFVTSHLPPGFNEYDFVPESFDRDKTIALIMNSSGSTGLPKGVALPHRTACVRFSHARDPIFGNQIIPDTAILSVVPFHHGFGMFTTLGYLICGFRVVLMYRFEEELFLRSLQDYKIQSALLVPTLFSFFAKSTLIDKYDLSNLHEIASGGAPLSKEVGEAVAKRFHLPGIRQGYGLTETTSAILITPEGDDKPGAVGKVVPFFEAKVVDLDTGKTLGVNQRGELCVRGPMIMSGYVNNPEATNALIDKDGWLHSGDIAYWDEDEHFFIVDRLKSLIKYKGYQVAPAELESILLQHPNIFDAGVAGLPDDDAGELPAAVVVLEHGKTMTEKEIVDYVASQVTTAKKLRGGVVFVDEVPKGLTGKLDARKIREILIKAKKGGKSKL
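Purified P. pyralis luciferase (10nM final) with 10uM D-luciferin and 10uM ATP (Km levels) in 50mM Tris acetate pH 7.5, 10mM Mg acetate, 0.01% Tween-20, 0.05% BSA; qHTS 6-point titration, ~60 µM downward; luminescence read.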
ELG1 genotoxic: qHTS screen for small molecules that induce genotoxicity in human embryonic kidney (HEK293T) cells expressing luciferase-tagged ELG1 | HEK293T ELG1-luciferase reporter, luminescence, 16 h | Potency, µM (series often up to 46 µM), hits mostly activators | actives 1.3% (n = 330,000); also: nearly all actives have a fitted effect of over 60% in size
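Step 1: seed 2,000 HEK293T ELG1-luciferase cells per well. Step 2: add compound or DMSO, incubate 16 hr at 37 °C. Step 3: ONE-Glo, 30 min at room temperature, read luminescence.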
Hits are given with their value; – = inactive; ? = inconclusive; · = no result shown; [ ] = dose if it differs, or a comment. Calls follow the shape of the dose curve; as a rule, active = well fitted curve in the direction sought with a large enough effect; inconclusive = small, poorly fitted or top-dose-only effect, or another doubt; inactive = no such curve, though single readings can be large; an effect the other way counts as inactive or inconclusive.

SMILES	NPC1 prom act	Rab9 promoter act	SMN2 splice enh	KinaseGlo FLuc	FLuc modulator	ELG1 genotoxic
COc1cccc(/C=C2\SC(=O)N(CC(=O)NC3C=CS(=O)(=O)C3)C2=O)c1 (centres undefined)	–	–	·	·	26.9µM	–
Cc1ccc(-c2cc(C(=O)N3CCCc4ccccc43)no2)cc1	?	3.16µM	?	–	4.26µM	?
Cc1ccc(-c2nc3ccccc3o2)cc1NC(=S)NC(=O)/C=C/c1ccco1	–	–	–	–	?	–
Cc1cccc(N2CSC3=C(C#N)C(c4ccc(C)o4)CC(=O)N3C2)c1 (centres undefined)	–	–	–	–	17µM	?
CCOC(=O)c1sc(Nc2nc3cc4c(cc3s2)OCO4)cc1C	?	?	?	–	2.7µM	–
O=C(O)c1ccc(NC2=C(Cl)C(=O)c3ccccc3C2=O)cc1	–	–	·	·	?	–
NC(=O)Cc1ccc(Nc2nnc(-c3ccccc3)c3ccccc23)cc1	–	–	–	–	21µM	–
Cc1cc(=O)[nH]c(N/N=C/c2c(F)c(F)c(F)c(F)c2F)n1	–	–	·	·	–	–
Nc1c(C(=O)N2CCCCC2)sc2nc3c(cc12)CCCC3	2.51µM	2.82µM	·	·	6.75µM	6.51µM
COc1cc(CNc2ccc(N3CCCC3)cc2)ccc1OCc1ccccc1F	–	–	17.8µM	–	?	–
Nc1nc(OCC2CCCCC2)c2[nH]cnc2n1	–	–	·	·	?	?
CC(C)C(=O)Nc1cc2c3c(c1)CCN3C(=O)CC2	–	–	·	·	–	–
CCn1nnnc1SCC(=O)c1ccc(NC(C)=O)cc1	–	–	–	–	–	–
CCCCc1ccc(NC(=S)N2CCN(C)CC2)cc1	–	–	·	·	15.1µM	–
Cn1c(CCNC(=O)c2ccco2)nc2cc(NC(=O)c3ccco3)ccc21	?	?	11µM	–	24µM	?
COc1cc(N=c2ssnc2Cl)cc(OC)c1OC	–	–	–	–	15µM	–
COc1c(Cl)cc(Cl)cc1C(=O)Nc1ccc(CN2CCOCC2)cc1	–	–	·	·	–	–
Cc1ccc(-n2nc3c(N4CCC(C(=O)N5CCCCC5)CC4)nnc(C)c3c2C)cc1	·	·	·	·	–	·
C[C@H](NC(=O)[C@@H]1Cc2ccccc2CN1)C(=O)Nc1ccc2c(c1)OCCO2	–	–	·	·	–	–
NC(=S)Nc1nc2ccccc2s1	–	–	–	–	?	–
O=c1cnnc(N/N=C/c2cccs2)[nH]1	–	–	·	·	–	–
O=C(Nc1cccc(NC(=O)c2cccc([N+](=O)[O-])c2)n1)c1cccc([N+](=O)[O-])c1	–	–	·	·	–	?
O=C(Nc1ncc(Cc2ccccc2)s1)C1CCCO1 (centres undefined)	1.1µM	2.2µM	5µM	–	4.3µM	?
COc1ccccc1N=c1oc2cc(O)ccc2cc1C(N)=O	–	–	–	?	13µM	–
Cc1ccc(C)c2nc3sc(C(=O)O)cc3cc12	–	–	–	–	23.9µM	–
SMILES	NPC1 prom act	Rab9 promoter act	SMN2 splice enh	KinaseGlo FLuc	FLuc modulator	ELG1 genotoxic
O=C(/C=C/c1ccccc1[N+](=O)[O-])c1ccccc1Br	–	–	–	–	?	–
O=c1cc(-c2cccc(F)c2)[nH]c2cc(F)ccc12	·	·	·	–	·	·
Cc1cn2c(=O)cc(COC(=O)COc3ccc(C)c(C)c3)nc2s1	·	·	·	·	–	·
O=c1[nH]c(/C=C/c2ccccc2F)nc2ccccc12	?	0.251µM	·	·	0.757µM	11.6µM
Cc1ccc(SCc2cn3c(C)csc3n2)cc1	0.63µM	0.63µM	8.9µM	–	2.1µM	1.6µM
C=C(C)CNC(=S)Nc1cccc(S(=O)(=O)NC2=NCCC2)c1	–	–	–	–	–	–
COc1cccc(NC(=O)Nc2ccc3c(c2)nc(C)n3C)c1	0.71µM	0.71µM	·	?	0.95µM	?
Cc1cc(NC(=O)COc2ccccc2)cc(-c2nc3ccccc3o2)c1O	·	·	–	·	–	·
N#Cc1ccccc1NC(=O)Nc1cccc(Cl)c1	·	·	–	–	?	·
O=C(Nc1ccccc1)Nc1cc(Cl)cc(Cl)c1	–	?	–	–	27µM	–
O=C(CSc1cnc2ccccc2n1)c1ccc(F)cc1	3.2µM	3.2µM	11µM	–	4.8µM	?
CCc1cccc(NC(=O)c2cn3c4c(ccc(Cl)c4c2=O)OC(C)C3)c1 (centres undefined)	·	·	·	·	–	·
CCOC(=O)c1c(NC2=NS(=O)(=O)c3ccccc32)sc2c1CCC(C)C2 (centres undefined)	–	–	–	–	–	–
Oc1nc(Nc2ccccc2)sc1/C=C1\C=Nc2ccccc21	3.98µM	2.82µM	·	·	19µM	?
O=C(NCc1ccccc1)Nc1cccn(Cc2ccccc2F)c1=O	–	–	–	–	12µM	–
CCCc1cc(=O)[nH]c(SCC(=O)NCCC2=CCCCC2)n1	–	–	–	–	–	–
O=C(CSc1nnc(-c2ccccc2Cl)o1)N1CCOCC1	2.2µM	3.5µM	·	·	19µM	?
COc1ccccc1NC(=O)c1oc2ccccc2c1NC(=O)c1c(F)cccc1F	·	·	–	·	?	·
COc1ccc(NC(=O)C(NS(=O)(=O)c2cccc3nsnc23)C(C)C)cc1OC (centres undefined)	·	·	–	·	–	·
